Where “and” joins values, the source holds several entries; their conditions need not be identical. Equal values may be shown once. Results filed as inconclusive are left out. Entries that show only a call come without a potency. Calls of active or inactive are those of the source. Calls follow the shape of the dose curve; as a rule, active = well fitted cell-killing curve with a large enough effect; inconclusive = small, poorly fitted or top-dose-only effect; inactive = flat fitted curve, though single readings scatter.
Assay: qHTS of pediatric cancer cell lines to identify multiple opportunities for drug repurposing: Primary screen for RD cells (AID 1347104); also: nearly all actives have a fitted effect of over 55% in size
Settings: RD rhabdomyosarcoma viability, CellTiter-Glo luminescence, 48 h; series mostly up to 46 µM
Source text: Drug repurposing or repositioning has been offered as a strategy for drug development in oncology programs. This approach has special potential for childhood cancers and other rare or orphan diseases, where the expected return on new drug development has been a disincentive to pharmaceuticals. […] In this project we exploit the poly-pharmacology of drugs to discover new indications via phenotypic screening of a panel of 19 well-characterized cell lines derived from solid tumors seen in children and adolescents. The goal is to identify approved drugs with previously unrecognized anticancer properties that has the potential to reveal new mechanisms and biological processes involved in carcinogenesis or drug resistance. We employed a titration-based paradigm (quantitative high-throughput screening or qHTS), where all compounds were tested at multiple concentrations for their effect on cell viability. Concentration-response curves (CRCs) were derived directly from the primary screen, and both potency and efficacy values were used to identify compounds with robust bioactivity profiles. We screened the NIH Chemical Genomics Center (NCGC) Pharmaceutical Collection (NPC) and Mechanism Interrogation Plate (MIPE) small molecule collections of approved and investigational compounds against these cell lines; and measured metabolically active cells after 48 hours of compound treatment as a proxy for cell viability. […] Assay Submitter: Nathalia J. Martinez, National Center for Advancing Translational Sciences, National Institutes of Health, Rockville, MD, USA; email: natalia.martinez@nih.gov Shen, M et al. Quantitative high-throughput phenotypic screening of pediatric cancer cell lines identifies multiple opportunities for drug repurposing. Oncotarget 2017 Dec 19;9(4):4758-4772. PMID 29435139.
The cells were obtained from University of North Carolina (UNC), Pediatric Preclinical Testing Program (PPT), and Coriell Institute (CI). qHTS cell viability assay: Cells were assayed in growth media at a density of 500-1,000 cells/well. Five microliters of cells were dispensed into 1,536-well, white, solid-bottom, TC-treated plates (Greiner Bio One) using a multidrop dispenser and incubated at 37 degrees C, 5% CO2, under a humidified atmosphere for 5 hours. Twenty-three nanoliters of compounds and controls (neutral control DMSO or positive control bortezomib at final concentration of 2.3 µM) were subsequently transferred by Kalypsys pintool. For primary screens, the MIPE collection was tested at 11-point dilutions (final concentrations range from 0.78 nM to 46 µM) and the NPC collection at 8-point dilutions (final concentrations range from 0.59 nM to 46 µM). Compounds tested in follow-up screens were assayed at 11-point dilutions. Cells were incubated for 48 hours, followed by addition of 3 µL of CellTiter-Glo (Promega). After a 15 min incubation at room temperature, samples were analyzed for luminescence intensity using a ViewLux High-throughput CCD imager equipped with clear filters.
With COc1cc(NCc2ccc3nc(N)nc(N)c3c2C)cc(OC)c1OC the Potency was 4.18 µM (active) and 119 nM (active). In the case of Cc1cc(NS(=O)(=O)c2ccc(N)cc2)no1, the Potency is reported as “inactive”. In the case of CN1CCN(c2c(F)cc3c(=O)c(C(=O)O)cn4c3c2OCN4C)CC1, the Potency is reported as “inactive”. In the case of CO[C@@]12[C@H](COC(N)=O)C3=C(C(=O)C(C)=C(N)C3=O)N1C[C@@H]1N[C@@H]12, the Potency is reported as 18.8 µM (active) and 18.7 µM (active). For O=NN(CCCl)C(=O)NC1CCCCC1, the Potency was “inactive”. For CN(C)CCc1c[nH]c2ccc(CS(=O)(=O)N3CCCC3)cc12, the Potency was “inactive”. For NC(=O)c1cccc(N)c1, the Potency was “inactive”. For COc1cc(NS(=O)(=O)c2ccc(N)cc2)nc(OC)n1, the Potency was “inactive”. In the case of NC1(c2ccc(-c3nc4ccn5c(=O)[nH]nc5c4cc3-c3ccccc3)cc2)CCC1, the Potency is reported as 16.6 µM (active) and 13.3 µM (active). In the case of COCCCOc1cc(C[C@@H](C[C@H](N)[C@@H](O)C[C@H](C(=O)NCC(C)(C)C(N)=O)C(C)C)C(C)C)ccc1OC, the Potency is reported as “inactive”. For Cc1onc(-c2ccccc2Cl)c1C(=O)N[C@@H]1C(=O)N2[C@@H]1SC(C)(C)[C@@H]2C(=O)O, the Potency was “inactive”. For CCN1CCCC1CNC(=O)c1cc(S(N)(=O)=O)ccc1OC (stereo not given), the Potency was “inactive”. In the case of CCn1cc(C(=O)O)c(=O)c2cc(F)c(N3CCN(C)CC3)cc21, the Potency is reported as “inactive”. In the case of O=C(O)C1CCCN(CCC=C(c2ccccc2)c2ccccc2)C1 (stereo not given), the Potency is reported as “inactive”. For O=C(O)c1cc(=O)[nH]c(=O)[nH]1, the Potency was “inactive”. In the case of O[C@@H](CNC[C@H](O)[C@H]1CCc2cc(F)ccc2O1)[C@@H]1CCc2cc(F)ccc2O1, the Potency is reported as 33.2 µM (active). In the case of CCCOc1ccc(C(=O)OCCN(CC)CC)cc1N, the Potency is reported as “inactive”. For CS(=O)(=O)c1ccc([C@@H](O)[C@@H](CO)NC(=O)C(Cl)Cl)cc1, the Potency was “inactive”. With CCOCC(O)COc1ccc(NC(=O)CC[S+](C)C)cc1 (stereo not given) the Potency was “inactive”. For CN(Cc1cc(Br)cc(Br)c1N)C1CCCCC1, the Potency was “inactive”. In the case of CN(C)CCc1c[nH]c2ccc(C[C@H]3COC(=O)N3)cc12, the Potency is reported as “inactive”. With CN(C)c1ccc(C(=C2C=CC(=[N+](C)C)C=C2)c2ccc(N(C)C)cc2)cc1 the Potency was 1.88 µM (active) and 662 nM (active). For CNNCc1ccc(C(=O)NC(C)C)cc1, the Potency was “inactive”. With CN(CCOc1ccc(CC2SC(=O)NC2=O)cc1)c1ccccn1 (stereo not given) the Potency was “inactive”. With CN1CCN(c2c(F)cc3c(=O)c(C(=O)O)cn(CCF)c3c2F)CC1 the Potency was “inactive”. With COC(c1ccccc1)(c1ccccc1)[C@H](Oc1nc(C)cc(C)n1)C(=O)O the Potency was “inactive”. In the case of N[C@@H](Cc1ccc(O)c(O)c1)C(=O)O, the Potency is reported as “inactive”. In the case of O=C(O)CCn1c2c(c3ccccc31)C[C@H](NS(=O)(=O)c1ccc(F)cc1)CC2, the Potency is reported as “inactive”. In the case of CC1=NN(c2ccccc2)C(=O)C1, the Potency is reported as “inactive”. With Cn1c(=O)c2c(ncn2CC(O)CO)n(C)c1=O (stereo not given) the Potency was “inactive”. For CNCC[C@H](Oc1cccc2ccccc12)c1cccs1, the Potency was 26.6 µM (active) and 4.69 µM (active). For COc1ccc2cc3[n+](cc2c1OC)CCc1cc2c(cc1-3)OCO2, the Potency was 10.5 µM (active). In the case of CC(C)OC(=O)OCOP(=O)(CO[C@H](C)Cn1cnc2c(N)ncnc21)OCOC(=O)OC(C)C, the Potency is reported as “inactive”. With CN1CCCC(n2nc(Cc3ccc(Cl)cc3)c3ccccc3c2=O)CC1 (stereo not given) the Potency was 5.9 µM (active). For CC(N)C12CC3CC(CC(C3)C1)C2 (stereo not given), the Potency was “inactive”. For Cn1nnc2c(C(N)=O)ncn2c1=O, the Potency was “inactive”. In the case of CCCCc1oc2ccc(NS(C)(=O)=O)cc2c1C(=O)c1ccc(OCCCN(CCCC)CCCC)cc1, the Potency is reported as 18.7 µM (active) and 23.7 µM (active). For CCCc1cc(C(N)=S)ccn1, the Potency was “inactive”. In the case of CC(C)(Sc1cc(C(C)(C)C)c(O)c(C(C)(C)C)c1)Sc1cc(C(C)(C)C)c(O)c(C(C)(C)C)c1, the Potency is reported as “inactive”. For Cc1ccc(S(=O)(=O)N[C@@H](Cc2ccccc2)C(=O)CCl)cc1, the Potency was 26.4 µM (active).

Reference: PubChem BioAssay (NCATS)
Potency is read from the fitted curve at half-maximal effect.
